Test results as given in the supplement of paper PMC10338343.
± gives the standard deviation.

system: MILI (PIWIL2) piRISC loaded with L1MC piRNA (26 nt); assay: pre-steady-state target cleavage rate (min^-1); guide: L1MC piRNA 5'p-UAACUAAAUACUAUGCAAGCUGUAGG; MIWI and MILI are mouse PIWI proteins and EfPiwi is from a freshwater sponge; tags in brackets are library labels; higher = faster piRNA-guided slicing of the target; conditions: auxiliary factor: 500 nM mouse GTSF1
Method in brief: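 A transcribed, DNA-blocked target RNA library (0.1 nM) and 1 nM active affinity-purified piRISC bearing one synthetic guide were incubated in HEPES–potassium acetate buffer at 33 °C for 0–8 or 0–960 min, either with or without 500 nM GTSF1 partner protein. Uncleaved targets were sequenced, normalised to depth and to weakly complementary targets, and pooled over three trials, with k3 capped at 0.0001 min^-1. The pre-steady-state cleavage rate was derived with a burst-and-steady-state fit.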

| Sequence | pre-steady-state target cleavage rate |
| --- | --- |
| UCCUGGAUGUCCUUGCAUAGUAUUUCGUUA | 0.0489 ± 0.017 |
| UCCUGGAUCAGCUUGCAUUGUAUUUUCAAA | 0.00931 ± 0.0046 |
| UCCUGGUACAGCUUGGAUAGAAUUUAGUUA | 0.0709 ± 0.025 |
| UCCUCCUACAGCUUGCAUAGCUAUUUAGUUA | 0.0126 ± 0.0058 |
| UCCUGGAUCAGCUUGCAUAGUUAUUAGUAA | 0.00826 ± 0.0047 |
| UCCUGGAUGUCCUUGCUUAGUAUUUACUUA | 0.0556 ± 0.015 |
| UCCUGGAUCAGCUUGGUAAGUAUUUAGUAA | 0.0371 ± 0.011 |
| UCCUGGAUGAGCUUGCAUAGUAUAAUGAAA | 0.00735 ± 0.0041 |
| UCCUGGAUGUCGUUGCAUAGUAUUAAGUUA | 0.142 ± 0.028 |
| UCCUGGAACUGCUUGCAUAGUAUUUACAAA | 0.0945 ± 0.022 |
| UCCUGGAUGUCCAUGCAUAGAAUUUAGUUA | 0.0111 ± 0.0048 |
| UCCUGGAUGUCGUUGCAUAGUAUAUUGUUA | 0.0458 ± 0.017 |
| UCCUGGAUCAGGUUGCAUAGUAUUUUCAAA | 0.07 ± 0.023 |
| UCCUGGAUGUGCUAGCAUAGUAUUUAGAAA | 0.0422 ± 0.012 |
| UCCUGCUACAGCUUGCAUGAGUAUUUAGUUA | 0.0058 ± 0.0041 |
| UCCUGGAUCAGCUUGCAUAGUAUAAACAAA | 0.0772 ± 0.019 |

| Sequence | pre-steady-state target cleavage rate |
| --- | --- |
| UCCUCCUACAGCUUGCAUAGUAAAUAGAAA | 0.0692 ± 0.02 |
| UCCUGGAUCAGCUUGCUAAGUAUUUAGUAA | 0.0344 ± 0.01 |
| UCCUGGAUGAGCUUGCAUAGUAUAUAGAAA | 0.00651 ± 0.005 |
| UCCUGCUACUCGUUGCAUAGUAUUUUCAAA | 0.0428 ± 0.014 |
| UCCUGCUACAGCUUGCAUAGUAUAUACUUA | 0.0361 ± 0.011 |
| UCCUGGAUGUCCUUGCCAUAGUAUUUAGUUA | 0.00783 ± 0.0048 |
| UCCUGGAUCAGCUUGCAUAGUAAAUAGAAA | 0.0183 ± 0.0078 |
| UCCUGGAUGUCCUUGCAUAGUAAUUAGUAA | 0.0241 ± 0.0076 |
| UCCUGGUAGUCCUUGCAUAGUAUUUAGAAA | 0.0521 ± 0.017 |
| UCCUGGAUGAGCUAGCAUAGUAUUUACUUA | 0.169 ± 0.042 |
| UCCUGCUACUGCUUGCAUAGUAUUUACAAA | 0.0206 ± 0.0071 |
| UCCUGGAUGUCGAUGCAUAGUAUUUACUUA | 0.0276 ± 0.01 |
| UCCUGGUAGAGCUUGCAUAGUAUUUACAAA | 0.015 ± 0.0066 |
| UCCUCCUACAGCUUGCAAUCUAUUUAGAAA | 0.0218 ± 0.007 |
| UCCUGGAUCAGCUUGCAUGUAUUUAGUUA | 0.041 ± 0.0073 |
| UCCUGGAUCACGAUGCAUAGUAUUUACAAA | 0.0606 ± 0.015 |

same assay, conditions: auxiliary factor: none (no GTSF1)

| Sequence | pre-steady-state target cleavage rate |
| --- | --- |
| UCCUGGAUGUCGAACCAUAGUAUUUAGUGUA | < 0.0001 |
| UCCUGGAUGUCGUUGCAUAGGUAUUUAGUUA | 0.00509 ± 0.0029 |
| UCCUGGAUGUCGUUGCAUAGAUUUUAGUUA | 0.00439 ± 0.0019 |
| UCCUGGAUGUCGAACGUAAGUUUUAGUUA | < 0.0001 |
| UCCUGGAUGUCGAACCAAAGUAUUUAGAUA | < 0.0001 |
| UCCUGGAUGUCGAACCAAAGUAAUUAGUUA | < 0.0001 |
| UCCUGGAUGUCGAACGUAUUUAUUUAGUUA | < 0.0001 |
| UCCUGGAACAGCUUGCAAUCAUAAAUCAAA [g14:g23:cont:t1A] | < 0.0001 |
